# Data published in the supplement of paper PMC7411054.
# Structures can show the parent of a compound that is named as a salt.
# What was measured:
# Details in all cases: treatment time: 24 h
# [1] = system: A549-ACTB-RAB5A; experiment: lowest phenotypically active concentration; higher = less potent
# Outline: (§1)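 Two criteria together defined phenotypic activity: deviation and reproducibility. Deviation meant ≥3 of 4 wells beyond the 95th percentile of Euclidean distances in solvent control wells, and reproducibility meant a median replicate Pearson correlation above the 95th percentile of non-replicates. Wells had been treated for 24 h at 0.3, 1, 3 or 9 µM in fifteen gene-edited A549, HepG2 and WPMY1 reporter lines before live imaging.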
# [2] = system: A549-GM130-SQSTM1; experiment: as above
# Outline: as §1
# [3] = system: A549-TUBA1B-RELA; experiment: as above
# Outline: as §1
# [4] = system: HepG2-ACTB-RAB5A; experiment: as above
# Outline: as §1
# [5] = system: HepG2-TP53BP1-CLTA; experiment: as above
# Outline: as §1
# [6] = system: A549-ACTB-RAB5A; experiment: phenotypically active (imaging signature differs from DMSO and reproducible) at any of 0.3-9 uM (binary (1 = active, 0 = inactive)); higher = active
# Outline: as §1
# [7] = system: A549-CANX-COX4; experiment: as above
# Outline: as §1
# [8] = system: A549-GM130-SQSTM1; experiment: as above
# Outline: as §1
# [9] = system: A549-TP53BP1-CLTA; experiment: as above
# Outline: as §1
# [10] = system: A549-TUBA1B-RELA; experiment: as above
# Outline: as §1
# [11] = system: HepG2-ACTB-RAB5A; experiment: as above
# Outline: as §1
# [12] = system: HepG2-CANX-COX4; experiment: as above
# Outline: as §1
# [13] = system: HepG2-GM130-SQSTM1; experiment: as above
# Outline: as §1
# [14] = system: HepG2-TP53BP1-CLTA; experiment: as above
# Outline: as §1
# [15] = system: HepG2-TUBA1B-RELA; experiment: as above
# Outline: as §1
# [16] = system: WPMY1-ACTB-RAB5A; experiment: as above
# Outline: as §1
# [17] = system: WPMY1-CANX-COX4; experiment: as above
# Outline: as §1
# [18] = system: WPMY1-GM130-SQSTM1; experiment: as above
# Outline: as §1
# [19] = system: WPMY1-TP53BP1-CLTA; experiment: as above
# Outline: as §1
# [20] = system: WPMY1-TUBA1B-RELA; experiment: as above
# Outline: as §1
SMILES,lowest phenotypically active concentration [1] [µM],lowest phenotypically active concentration [2] [µM],lowest phenotypically active concentration [3] [µM],lowest phenotypically active concentration [4] [µM],lowest phenotypically active concentration [5] [µM],phenotypically active [6],phenotypically active [7],phenotypically active [8],phenotypically active [9],phenotypically active [10],phenotypically active [11],phenotypically active [12],phenotypically active [13],phenotypically active [14],phenotypically active [15],phenotypically active [16],phenotypically active [17],phenotypically active [18],phenotypically active [19],phenotypically active [20]
C[C@H]1Oc2cc(cnc2N)-c2c(nn(C)c2C#N)CN(C)C(=O)c2ccc(F)cc21,3,1,1,3,3,1 (active),0 (inactive),1 (active),1 (active),1 (active),1 (active),1 (active),1 (active),1 (active),1 (active),0 (inactive),0 (inactive),0 (inactive),1 (active),0 (inactive)
COc1ccc(CNC(=O)Nc2ncc([N+](=O)[O-])s2)cc1,9,9,9,–,–,1 (active),0 (inactive),1 (active),1 (active),1 (active),0 (inactive),0 (inactive),0 (inactive),0 (inactive),0 (inactive),0 (inactive),1 (active),1 (active),1 (active),0 (inactive)
CNCCC(Oc1ccc(C(F)(F)F)cc1)c1ccccc1 (configuration not stated) [fluoxetine],3,9,3,–,9,1 (active),0 (inactive),1 (active),1 (active),1 (active),0 (inactive),0 (inactive),0 (inactive),1 (active),1 (active),0 (inactive),0 (inactive),1 (active),0 (inactive),0 (inactive)
CCCNCC(O)COc1ccccc1C(=O)CCc1ccccc1 (configuration not stated) [propafenone],9,9,9,9,–,1 (active),0 (inactive),1 (active),1 (active),1 (active),1 (active),0 (inactive),0 (inactive),0 (inactive),1 (active),1 (active),1 (active),1 (active),1 (active),0 (inactive)
COc1ccc(CCNCc2ccc(OCc3ccc(Cl)nc3)c(OC)c2)cc1OC [SBE 13 hydrochloride],3,9,3,9,9,1 (active),0 (inactive),1 (active),1 (active),1 (active),1 (active),0 (inactive),0 (inactive),1 (active),1 (active),1 (active),1 (active),1 (active),1 (active),1 (active)
COc1c(C=O)c(O)cc2c1C(=O)c1ccccc1C2=O [Damnacanthal],9,3,–,9,9,1 (active),0 (inactive),1 (active),1 (active),0 (inactive),1 (active),0 (inactive),1 (active),1 (active),0 (inactive),1 (active),1 (active),1 (active),1 (active),1 (active)
CCCCOc1cc(C(=O)NCCN(CC)CC)c2ccccc2n1 [cinchocaine],3,9,9,–,9,1 (active),0 (inactive),1 (active),1 (active),1 (active),0 (inactive),0 (inactive),0 (inactive),1 (active),0 (inactive),1 (active),0 (inactive),0 (inactive),0 (inactive),0 (inactive)
COc1cc(OC)c2cc(-c3ccncc3)cnc2c1 [DMPQ dihydrochloride],9,9,–,–,–,1 (active),0 (inactive),1 (active),1 (active),0 (inactive),0 (inactive),1 (active),0 (inactive),0 (inactive),0 (inactive),0 (inactive),1 (active),0 (inactive),1 (active),0 (inactive)
Cc1ccc(NC2=CC(=O)c3sc(C)nc3C2=O)cc1 [Ryuvidine],9,9,3,3,3,1 (active),0 (inactive),1 (active),1 (active),1 (active),1 (active),0 (inactive),1 (active),1 (active),0 (inactive),1 (active),1 (active),1 (active),0 (inactive),1 (active)
CC/C(=C(\CC)c1ccc(O)c(CN(CC)CC)c1)c1ccc(O)c(CN(CC)CC)c1,≤ 0.3,≤ 0.3,≤ 0.3,1,≤ 0.3,1 (active),0 (inactive),1 (active),1 (active),1 (active),1 (active),0 (inactive),1 (active),1 (active),1 (active),1 (active),1 (active),1 (active),1 (active),1 (active)
CC(C)(C)c1ccc2cc(C#N)c(C#N)cc2c1,3,3,–,–,–,1 (active),0 (inactive),1 (active),0 (inactive),0 (inactive),0 (inactive),0 (inactive),0 (inactive),0 (inactive),0 (inactive),0 (inactive),0 (inactive),0 (inactive),0 (inactive),0 (inactive)
O=S(=O)(c1cccc2cnccc12)N1CCCNCC1 [fasudil],3,9,3,9,3,1 (active),0 (inactive),1 (active),1 (active),1 (active),1 (active),1 (active),1 (active),1 (active),1 (active),1 (active),1 (active),1 (active),0 (inactive),1 (active)
CCCS(=O)(=O)Nc1ccc(F)c(C(=O)c2c[nH]c3ncc(Cl)cc23)c1F,3,9,9,3,1,1 (active),0 (inactive),1 (active),1 (active),1 (active),1 (active),1 (active),1 (active),1 (active),1 (active),0 (inactive),0 (inactive),1 (active),0 (inactive),0 (inactive)
COc1cc(N2CCC(N)CC2)ccc1Nc1ncc(Cl)c(-c2c[nH]c3ccccc23)n1,3,≤ 0.3,1,3,3,1 (active),0 (inactive),1 (active),1 (active),1 (active),1 (active),1 (active),1 (active),1 (active),1 (active),1 (active),1 (active),1 (active),1 (active),1 (active)
Cc1cc(CS(=O)(=O)c2ccccc2)cc(OCc2ccc(CN3CCC[C@@H]3CO)cc2)c1 [PF 543 hydrochloride],9,9,9,9,9,1 (active),0 (inactive),1 (active),0 (inactive),1 (active),1 (active),0 (inactive),1 (active),1 (active),0 (inactive),1 (active),0 (inactive),0 (inactive),0 (inactive),0 (inactive)
CCCc1cc(C)n(C)c(=O)c1CN(C)C(=O)c1cc(-c2ccc(N3CCN(C(C)C)CC3)nc2)cc2c1cnn2C(C)C,3,3,3,9,3,1 (active),0 (inactive),1 (active),0 (inactive),1 (active),1 (active),0 (inactive),1 (active),1 (active),0 (inactive),1 (active),1 (active),1 (active),1 (active),1 (active)
COc1cc(NC(=O)c2cccc(-n3cc(NC(=O)Nc4cccc(C)c4)cn3)c2)cc(OC)c1OC,9,3,9,9,–,1 (active),0 (inactive),1 (active),0 (inactive),1 (active),1 (active),0 (inactive),0 (inactive),0 (inactive),0 (inactive),0 (inactive),0 (inactive),1 (active),0 (inactive),1 (active)
c1ccc(CN(CC2=NCCN2)c2ccccc2)cc1 [antazoline],3,9,9,–,–,1 (active),0 (inactive),1 (active),0 (inactive),1 (active),0 (inactive),0 (inactive),0 (inactive),0 (inactive),0 (inactive),0 (inactive),0 (inactive),0 (inactive),0 (inactive),0 (inactive)
CCOC(=O)c1c(CSc2ccccc2)n(C)c2cc(Br)c(O)c(CN(C)C)c12 [arbidol],9,9,9,9,9,1 (active),0 (inactive),1 (active),0 (inactive),1 (active),1 (active),1 (active),1 (active),1 (active),1 (active),0 (inactive),0 (inactive),1 (active),0 (inactive),0 (inactive)
Clc1ccc2c(c1)C(N1CCNCC1)=Nc1ccccc1O2 [amoxapine],3,3,3,9,–,1 (active),0 (inactive),1 (active),0 (inactive),1 (active),1 (active),0 (inactive),1 (active),0 (inactive),1 (active),1 (active),0 (inactive),0 (inactive),0 (inactive),1 (active)
COc1cc(C(C)=O)ccc1OCCCN1CCC(c2noc3cc(F)ccc23)CC1 [iloperidone],3,9,3,–,–,1 (active),0 (inactive),1 (active),0 (inactive),1 (active),0 (inactive),0 (inactive),0 (inactive),0 (inactive),0 (inactive),0 (inactive),0 (inactive),0 (inactive),0 (inactive),0 (inactive)
